The whole screen tested about 44,000 compounds, of which about 370 (0.84%) were called active. How the calls were made is not given here. This excerpt belongs to a sample that is enriched for actives.
Experiment: compounds raising algal triacylglycerol storage – qHTS, Chlamydomonas reinhardtii, primary screen (AID 1159537);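 further: hits raise Nile Red signal meaning more stored TAG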
Details: Chlamydomonas reinhardtii TAG, Nile Red fluorescence, 72 h; screened at 10 µM (by protocol)

| SMILES | outcome |
| --- | --- |
| Cc1cc(C)nc(NS(=O)(=O)c2ccc(N/C=C\C(=O)c3cccs3)cc2)n1 | inactive |
| O=C1C(=O)N(c2ccccc2)C(c2ccccc2[N+](=O)[O-])C1=C(O)c1ccccc1 (centres undefined) | inactive |
| Cc1ccc(NC(=O)c2ccccc2Br)cc1C | inactive |
| COc1cc(C=O)ccc1OCCOc1ccc(C)cc1Br | inactive |
| O=C(NCc1cccnc1)C(O)(c1ccccc1)c1ccccc1 | inactive |
| O=C(COc1ccc([N+](=O)[O-])cc1)Nc1cccc(Br)c1 | inactive |
| O=[N+]([O-])c1ccccc1/C=C/CN1CCN(C/C=C/c2ccccc2)CC1 | inactive |
| O=C(NCc1cccnc1)C(CCO)Sc1nc2sc3c(c2c(=O)[nH]1)CCCC3 (centres undefined) | inactive |
| COc1ccccc1N(CC(=O)NC12CC3CC(CC(C3)C1)C2)S(=O)(=O)c1ccccc1 | inactive |
| O=C(CCCc1ccccc1)Nc1cccc(Cl)c1 | inactive |
| NC(=O)c1sc2cc([N+](=O)[O-])ccc2c1Cl | inactive |
| Cc1cc(C)c(NC(=O)c2ccc(F)cc2)c(C)c1 | inactive |
| COc1ccccc1CN(C)C1CCN(C)CC1 | inactive |
| O=C(COc1ccc(Br)cc1Cl)NCCO | inactive |
| Cc1ccc(CNC(=O)c2ccccc2Br)cc1 | inactive |
| COc1ccccc1/C=C(/C#N)c1nc2ccccc2[nH]1 | inactive |
| Cc1ccccc1-c1nc(-c2ccncc2)no1 | inactive |
| O=C(c1ccc([N+](=O)[O-])cc1)N1CCN(c2cccc(Cl)c2)CC1 | inactive |
| CC(=O)c1ccc(-c2ccc(C=O)o2)cc1 | inactive |
| CC1CCN(c2ccc(C(=O)O)cc2[N+](=O)[O-])CC1 | inactive |

| SMILES | outcome |
| --- | --- |
| COc1ccccc1OCCNc1cc(N2CCOCC2)ccc1[N+](=O)[O-] | inactive |
| Cc1cccc(NC(=O)C(=O)NC(C)c2ccccc2)c1 (centres undefined) | inactive |
| Cc1cc(OCCCCN2CCOCC2)ccc1C(C)C | active |
| O=C(COc1cccc([N+](=O)[O-])c1)Nc1ccc(-c2nnc(-c3ccco3)o2)cc1 | inactive |
| CC(=O)NC1=C(N2CCN(Cc3ccccc3)CC2)C(=O)c2ccccc2C1=O | active |
| Clc1ccc(CN2CCOCC2)c(Cl)c1 | inactive |
| Clc1ccc(OCCCCN2CCOCC2)c(Br)c1 | active |
| CCc1ccc(NC(=O)Nc2ccccc2)cc1 | inactive |
| NNc1ncnc2sc3c(c12)CCCC3 | inactive |
| Cc1cccc(NC(=O)c2ccc(Cl)c(Cl)c2)c1C | inactive |
| COc1cc(C=O)cc(Br)c1OCc1ccccn1 | inactive |
| O=C1CC(N2CCN(c3ccccc3O)CC2)C(=O)N1c1ccc(Br)cc1 (centres undefined) | inactive |
| CCOc1ccc(NC(=O)Nc2nnc(Cc3ccc(OC)cc3)s2)cc1 | inactive |
| CN(C)CCNC(=O)c1ccc(Cl)cc1 | inactive |
| O=C(NCc1ccncc1)C(=O)NCc1ccco1 | inactive |
| COc1ccccc1CNC1CCC(C)C1 (centres undefined) | inactive |
| O=C(COc1ccc(Br)cc1)N1CCN(c2ccccc2F)CC1 | inactive |
| Clc1ccccc1OCCCCN1CCOCC1 | active |
| Cc1ccc(S(=O)(=O)N2CCC(N3CCCCCC3)CC2)cc1 | inactive |
| COc1c(S(=O)(=O)NCc2ccncc2)ccc(Cl)c1Cl | inactive |

| SMILES | outcome |
| --- | --- |
| O=C(NCCCN1CCOCC1)c1ccccc1Br | inactive |
| CC(=O)c1ccc(N2CCN(C(=O)c3c(F)c(F)cc(C)c3Cl)CC2)c(F)c1 | inactive |
| N#CC1=C(SCc2ccccc2)NC(=O)CC1c1ccc(Br)cc1 (centres undefined) | inactive |
| CCN1CCN(C2CCN(Cc3ccccc3)CC2)CC1 | inactive |
| O=C1CC(N2CCCCCC2)C(=O)N1c1ccccc1 (centres undefined) | inactive |
| COc1ccc(CNC(=O)C(c2ccccc2)c2ccccc2)cc1 | inactive |
| CCN(CC)CCC(=O)c1ccc(C(C)C)cc1 | inactive |
| O=C(CCN1CCCC1)Nc1ccc2c(c1)CCC2 | inactive |
| CC(C)COc1ccc(C(=O)Nc2ccc([N+](=O)[O-])cc2Cl)cc1 | inactive |
| Cc1ccc(C(=O)N(Cc2ccccc2)C(C)C)cc1[N+](=O)[O-] | inactive |
| CCCCOc1ccc(N2C(=O)CC(N3CCN(c4ncccn4)CC3)C2=O)cc1 (centres undefined) | inactive |
| C=CCn1c(=O)c(C2=NS(=O)(=O)c3ccccc3N2)c(O)c2ccccc21 | inactive |
| CCC(=O)Nc1ccccc1C(=O)N1CCN(Cc2ccccc2)CC1 | inactive |
| CC(=O)c1cc2c(cc1NC(=O)c1ccccc1Cl)OCCO2 | inactive |
| O=C1CC(N2CCN(c3ccc([N+](=O)[O-])cc3)CC2)C(=O)N1c1cccc(Cl)c1 (centres undefined) | inactive |
| O=C(c1cccc([N+](=O)[O-])c1)c1ccc2c(c1)C(=O)N(c1nccs1)C2=O | inactive |
| COc1ccc(/C=C(/NC(=O)c2ccco2)C(=O)Nc2ccc([N+](=O)[O-])cc2)cc1 | inactive |
| COc1ccc(C(O)=C2C(=O)C(=O)N(CCN3CCOCC3)C2c2ccncc2)cc1C (centres undefined) | inactive |
| Cc1ccc(-c2nc(-c3cccnc3)no2)cc1Cl | inactive |
